What is called inhibition is the drop in the measured response relative to a control, in per cent.

Among all 190,000 compounds or so, about 1,300 (0.68%) were called active. No stated cut-off is given here; in the data, active means inhibition above about 50%; inactive means the rest. For the sample, actives were picked, then their nearest neighbours and some compounds at random.

Chain of Mannose-6-phosphate isomerase (Homo sapiens) (P34949 whole entry, looked up): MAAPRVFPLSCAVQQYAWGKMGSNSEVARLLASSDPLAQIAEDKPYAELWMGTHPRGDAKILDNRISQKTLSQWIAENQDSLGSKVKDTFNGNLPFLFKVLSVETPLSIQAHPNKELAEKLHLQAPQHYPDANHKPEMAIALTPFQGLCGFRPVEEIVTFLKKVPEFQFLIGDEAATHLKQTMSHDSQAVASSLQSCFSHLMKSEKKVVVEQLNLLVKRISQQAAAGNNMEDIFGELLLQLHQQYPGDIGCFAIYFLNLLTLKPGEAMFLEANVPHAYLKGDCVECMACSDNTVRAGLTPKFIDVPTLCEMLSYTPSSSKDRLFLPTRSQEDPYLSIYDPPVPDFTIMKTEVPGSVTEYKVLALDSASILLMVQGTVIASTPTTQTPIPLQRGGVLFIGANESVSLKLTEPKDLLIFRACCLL

This test has as its target Mannose-6-phosphate isomerase (Homo sapiens) (UniProt P34949). Briefly: human PMI inhibitors, high substrate, primary screen, biochemical, fluorescence intensity, high mannose 6-phosphate (AID 1220). To be noted: recombinant PMI enzyme, coupled fluorescence intensity; at 20 µM; active compounds read high.
Turning to `COc1cccc2cc(-c3ccnc(N)n3)oc12`, the inhibition was 18.3% (inactive).

`COCc1cc([C@@H]2C[C@H]3CN(c4ccccc4)C(=O)[C@]34CCCN24)ccc1OC`: the inhibition was 13.6% (inactive).

Take `CCOCCCn1c(=N)c(C(=O)NCc2ccc3c(c2)OCO3)cc2c(=O)n3ccccc3nc21`: the inhibition was -7.7% (inactive).

For the molecule `Cc1cc(N2CCN(C)CC2)nc2ccc(NC(=S)N3CCCCCC3)cc12`, the inhibition was 24.8% (inactive).

In the case of `CCOC(=O)c1c(C)oc2cc(Br)c(OC(=O)N3CCOCC3)cc12`, the inhibition was 11.1% (inactive).

`Oc1cccc(C(Nc2nccs2)c2ccc3cccnc3c2O)c1` (stereo unspecified): the inhibition was 57.6% (active).

Take `N#CCCn1c(C2CCCCC2)nc2ccccc21`: the inhibition was -2.5% (inactive).

As to `CCOC(=O)c1c(OCC)[nH]c2c1cc(O)c1ccccc12`, the inhibition was 54.7% (active).

`CN(C)c1ccc(NC(=O)N2CCOCC2)cc1`: the inhibition was 63.7% (active).

In the case of `CC1C(=O)Nc2ccccc2N1C(=O)C1CC1` (stereo unspecified), the inhibition is -7.6% (inactive).

On to `CC1CC(C)(C)Nc2ccc(OC(=O)c3ccco3)cc21` (stereo unspecified), for which the inhibition is 25.5% (inactive).

`COc1ccc(-n2c(Cn3c(=O)sc4ccccc43)nnc2SCC(=O)N2CCCC2)cc1`: the inhibition was -4.6% (inactive).

As for `CCOC(=O)C1=C(c2ccccc2)NC(SCC(=O)Nc2cccc(C)c2)=C(C#N)C1c1ccco1` (stereo unspecified), the inhibition is 15.6% (inactive).

As to `CC1=CC(=O)C=C(C)C1=NOC(=O)/C=C\c1ccccc1`, the inhibition is 22% (inactive).

Regarding `Cc1ccc(/C=C2\SC(=S)N(C3CCS(=O)(=O)C3)C2=O)cc1` (stereo unspecified), the inhibition was -2.5% (inactive).

Turning to `CCCCCCCCCS(=O)(=O)Nc1cc(C)ccn1`, the inhibition is 7.7% (inactive).

For `COc1ccc(NC(=O)CSCc2ccc(C)cc2)cc1`, the inhibition was 1.9% (inactive).

As for `OCCN1CCN(Cc2cc(Cl)c3cccnc3c2O)CC1`, the inhibition is 48.3% (inactive).

With `O=C(O)/C(=C\c1ccc(Cl)c([N+](=O)[O-])c1)c1ccc(S(=O)(=O)N2CCCCC2)s1`, the inhibition was 57% (active).

`C=CCSC1=N/C(=C\c2ccc(C)o2)C(=O)S1`: the inhibition is 7.9% (inactive).

As to `COc1ccc2[nH]c(=O)c(CNc3ccccc3)cc2c1`, the inhibition is 44.2% (inactive).

Consider `Cc1ccc2c(Cl)cc(Cl)c(OCC(=O)N3CCCC3)c2n1`, for which the inhibition was 54.6% (active).

Consider `CC(C)CCC(C)N=Cc1c(O)n(Cc2ccccc2)c(=O)c2ccccc12` (stereo unspecified), for which the inhibition was 6.3% (inactive).

As for `N#Cc1ccc(NC(=O)CN2C(=O)NC(Cc3ccccc3)C2=O)cc1` (stereo unspecified), the inhibition was 3.6% (inactive).

As to `O=C(NCc1ccco1)C(=O)NCC1OCCCN1S(=O)(=O)c1ccccc1` (stereo unspecified), the inhibition was -6.2% (inactive).

Consider `CSc1nc2sc3c(c2c(=O)n1C1CCCCC1)CCN(C)C3`, for which the inhibition was 10.7% (inactive).

Turning to `CC(Sc1nc(NCc2ccccc2)nc(N2CCOCC2)n1)C(=O)Nc1ccccc1` (stereo unspecified), the inhibition is 12.4% (inactive).

For `CC1CCCCN1C(=O)CSc1nnc(-c2c[nH]c3ccccc23)o1` (stereo unspecified), the inhibition is -3.8% (inactive).

Turning to `CCN1C(=O)/C(=C2/C=CC=CN2C)SC1=S`, the inhibition is 9.3% (inactive).

On to `COc1ccc(S(=O)(=O)CCC(=O)N2CCN(c3ccc(F)cc3)CC2)cc1`, for which the inhibition was -1.5% (inactive).

For the molecule `Cc1cc2nc3c(=O)[nH]c(=O)[nH]c3nc2c([N+](=O)[O-])c1N`, the inhibition is 53.3% (active).

For the molecule `CC1(C)CC2CC(C)(CN2Cc2c(O)ccc3ccccc23)C1` (stereo unspecified), the inhibition was 66.3% (active).

`CCCC(=O)c1ccc(N2CCN(S(=O)(=O)c3ccccc3)CC2)c(F)c1`: the inhibition is 9.7% (inactive).

For the molecule `Cc1ccc(N2C(=O)C(O)(C(F)(F)F)C3=C2CC(C)(C)CC3=O)cc1C` (stereo unspecified), the inhibition is -10% (inactive).

As for `CN(CC(=O)N1CCCc2c1c(=O)oc1ccc(O)cc21)Cc1ccccc1`, the inhibition was 3.3% (inactive).

Take `COc1ccc(CN=CC2=C(O)CC(C)(C)CC2=O)cc1`: the inhibition was 12.4% (inactive).

With `Fc1ccc(NC(=S)N/N=C/c2ccc(F)c(F)c2)c(F)c1`, the inhibition was -6.4% (inactive).

For the molecule `Cc1ccc(O)c(N=Cc2cc(Cc3ccccc3)cc([N+](=O)[O-])c2O)c1`, the inhibition is 63.3% (active).

Turning to `O=C(CNc1ccccc1)c1ccc([N+](=O)[O-])cc1`, the inhibition was -90.7% (inactive).

For `CCC(CC)COC(=O)C(C#N)c1nc2ccccc2nc1N1CCN(CC)CC1` (stereo unspecified), the inhibition is 17.2% (inactive).

`CCC(=O)Nc1ccc(S(=O)(=O)NCc2ccco2)cc1`: the inhibition was -9.3% (inactive).

Turning to `O=C(CCN1C(=O)C2C3C=CC(C3)C2C1=O)Nc1ccccc1` (stereo unspecified), the inhibition is -8.2% (inactive).

On to `O=C1N/C(=C\c2ccccc2)C(O)=C1C=NCc1ccccc1`, for which the inhibition was -1.9% (inactive).

With `CCn1c(C)nc2cc(C(=O)N/N=C/c3ccccc3C)ccc21`, the inhibition was -6.4% (inactive).

Take `Oc1ccc(-c2cn3c(n2)SCC3)cc1O`: the inhibition was 53.1% (active).

Regarding `O=C(COc1cccc(C(F)(F)F)c1)N1CCN(c2ccccc2O)CC1`, the inhibition is -5.8% (inactive).

On to `O=C(c1cncc(Br)c1)N1CCN(c2ccc(N3CCOCC3)nn2)CC1`, for which the inhibition was 4.8% (inactive).

In the case of `CCOc1cc(NC(=S)NCCCN2CCOCC2)c(OCC)cc1NC(=O)c1ccccc1`, the inhibition is 24.1% (inactive).

With `O=C1C(=C(O)c2ccccc2)C(=O)c2ccccc21`, the inhibition was -47.9% (inactive).

On to `CCC1CCCCN1C(=S)Nc1cccc(S(=O)(=O)N(C)C)c1` (stereo unspecified), for which the inhibition is -6.4% (inactive).

On to `CC(=O)Nc1ccc(S(=O)(=O)NNC(=O)COc2cccc3ccccc23)cc1`, for which the inhibition is 1.3% (inactive).

`COc1ccc(/C=N/Nc2nnc(C)n2N)cc1OC`: the inhibition is 67.2% (active).

`O=[N+]([O-])c1cccc(S(=O)(=O)c2cccc([N+](=O)[O-])c2)c1`: the inhibition is -1.5% (inactive).

As for `COCCCNC(=O)c1c(N)n(-c2ccc(S(N)(=O)=O)cc2)c2nc3ccccc3nc12`, the inhibition was 38.7% (inactive).

In the case of `CN(C)CCCN1C(=O)c2cccc3c([N+](=O)[O-])ccc(c23)C1=O`, the inhibition is 29.6% (inactive).

Regarding `COC(=O)c1cccc(NS(C)(=O)=O)c1C`, the inhibition was -5.8% (inactive).

As to `Cc1cc(C)c2cc(CNC3CCCC3)c(Cl)nc2c1`, the inhibition is 3.4% (inactive).

Turning to `O=C(c1cccc(F)c1F)N1CCCC1`, the inhibition is -8.2% (inactive).

Turning to `COc1ccc(OC)c(C2CC(=O)N3CN(c4ccccc4F)CSC3=C2C#N)c1` (stereo unspecified), the inhibition was 17.1% (inactive).

Take `N#CC1=C(N)SC(N)=C(C#N)C1c1c(Cl)cccc1Cl`: the inhibition was 6% (inactive).

For the molecule `O=C(O)c1[nH]c2ccccc2c1C=NCc1ccccc1Cl`, the inhibition is -5% (inactive).

Regarding `CCOC(=O)c1c2c3c(cccc3[nH]c1=O)C(=O)c1ccccc1-2`, the inhibition is -30.6% (inactive).

As for `Nc1ccccc1N1CCOCC1`, the inhibition is -0.3% (inactive).

Turning to `O=[N+]([O-])c1ccc2nc(NCCCO)nc(-c3ccccc3)c2c1`, the inhibition is -39.7% (inactive).

For `CC(C)CSc1n[nH]c(=S)s1`, the inhibition is -41% (inactive).

In the case of `Cc1ccc(OCC(=O)NCc2ccco2)c([N+](=O)[O-])n1`, the inhibition was 1.9% (inactive).

Regarding `CSCCC(NC(=O)c1ccco1)C(=O)OCc1cc([N+](=O)[O-])cc2c1OCOC2` (stereo unspecified), the inhibition was 5.4% (inactive).

Consider `COc1ccc(C(CNC(=O)Cc2ccccc2F)N2CCCCC2)cc1` (stereo unspecified), for which the inhibition is -1.6% (inactive).

Turning to `O=c1[nH]c2ccccc2n2cnnc12`, the inhibition was -5.9% (inactive).

Turning to `O=C1NC(=S)S/C1=C\c1ccc(SCc2ccco2)o1`, the inhibition is 7.7% (inactive).

`CCCCCCn1c(N)c(C#N)c2ccc([N+](=O)[O-])cc2c1=O`: the inhibition is 63.1% (active).

Take `CC(C)C(c1nnnn1Cc1ccc(F)cc1)N1CCSCC1` (stereo unspecified): the inhibition is 4.6% (inactive).

As for `CCn1c(COc2ccc3c(c2)OCO3)nnc1SCC(=O)O`, the inhibition was -46.4% (inactive).

Turning to `CCOC(=O)c1c(C)n(C)c2ccc(O)c(CN3CCC(C)CC3)c12`, the inhibition was 22.9% (inactive).

Take `C/C(=N\NC(=O)C(=O)Nc1ccc(C)cc1)c1ccncc1`: the inhibition was -7.3% (inactive).

For `COc1cc2c(cc1OC)CN(C1CC(=O)N(c3c(C)cccc3C)C1=O)CC2` (stereo unspecified), the inhibition was 2.1% (inactive).

Take `CCOC(=O)c1c(-c2ccccc2)[nH]c2ccc(O)cc12`: the inhibition is 5.9% (inactive).

For `Cc1ccc(-c2ccc(=O)n(CC(=O)NCCCN3CCCCC3C)n2)cc1` (stereo unspecified), the inhibition is 12.3% (inactive).

On to `Cn1c(/C(C#N)=C/c2cccc(O)c2)nc2ccccc21`, for which the inhibition is 6.4% (inactive).

Take `Oc1ccc2ccccc2c1C=Nc1ccc(Cl)cn1`: the inhibition is 75.2% (active).

For `COc1ccccc1NC(C)=O`, the inhibition was 9.5% (inactive).

For the molecule `COc1ccc(Oc2ccccc2C#N)cc1`, the inhibition is 4.7% (inactive).

`Cc1csc(=Nc2cccnc2)n1Cc1ccco1`: the inhibition was 2.8% (inactive).

On to `O=C(CCc1c[nH]c2ccccc12)NCc1ccco1`, for which the inhibition was -5.8% (inactive).

`CC(C)(C)c1cc2cccnc2n1Cc1cccc(Cl)c1`: the inhibition was 1.9% (inactive).

`N#C/C(=C\c1ccc(-c2ccccc2[N+](=O)[O-])o1)C(=O)N1CCOCC1`: the inhibition was 45.8% (inactive).

Regarding `COc1cccc(C2=Nc3cccc4cccc(c34)N2)c1`, the inhibition was -64.5% (inactive).

For `Nc1ccc(N2CCCCC2)c2nonc12`, the inhibition was 68.3% (active).

For the molecule `CCCC(=O)Nc1nc(C)c(-c2csc(Nc3ccc(Cl)cc3)n2)s1`, the inhibition is 38.4% (inactive).

For `COc1ccc(OC)c2sc(NC(=O)CCSc3ccccc3)nc12`, the inhibition is 2.1% (inactive).

Take `O=[N+]([O-])c1cccc(-c2ccc(C(=S)N3CCOCC3)o2)c1`: the inhibition was 47% (inactive).

As to `C=CCSc1nnc(NC(=O)c2cn(CC)c3nc(C)ccc3c2=O)s1`, the inhibition is -1.9% (inactive).

As to `COc1ccc(N2CCN(c3ccc(C(N)=O)cc3[N+](=O)[O-])CC2)cc1`, the inhibition was 16.5% (inactive).

Consider `COC(=O)C1Sc2[nH]c(=O)sc2C(c2ccc(Cl)cc2)C1C(=O)OC` (stereo unspecified), for which the inhibition was 34.7% (inactive).

On to `Cc1nnc(N/N=C/c2c(Cl)cccc2Cl)n1N`, for which the inhibition was 32.3% (inactive).

As to `CCn1c(CSCc2ccc(Cl)cc2)n[nH]c1=S`, the inhibition is -10.7% (inactive).

For `O=C(Nc1cccc2ccccc12)N1CCN(c2ccccc2)CC1`, the inhibition is 15.4% (inactive).

Consider `Cc1nn(-c2ccccc2)c2[nH]c(=O)c(CNc3ccc(N4CCOCC4)cc3)cc12`, for which the inhibition was 55.6% (active).

With `CSc1nc(-c2ccccc2)c(-c2ccccc2)[nH]1`, the inhibition was -9.1% (inactive).

Regarding `CCN(CC)c1cc(NCCO)c([N+](=O)[O-])c2nonc12`, the inhibition is 57.4% (active).

As to `Cc1nc2ccc(NC(=S)N3CCC(C)CC3)cc2nc1C`, the inhibition is 55.4% (active).
